TIM10 inh: growth inhibitors of TIM10 yeast strain; S. cerevisiae TIM10 strain growth, BacTiter-Glo luminescence, 24 h; inhibition, % at 10 µM; hit rate 1.4% among 330,000;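 active = inhibition of 40% or more at the single tested concentration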;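 note: wild-type TIM10 isogenic control strain grown at permissive 25 °C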
tim23-1 inh: tim23-1 yeast growth inhibition; S. cerevisiae tim23-1 growth, BacTiter-Glo luminescence, 24 h; inhibition, % at 20 µM; hit rate 1.3% among 330,000; AID 463212;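 active = growth inhibition of the mutant yeast at or above 50%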;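 note: temperature-sensitive mutant grown at 25 °C; plate controls were DMSO-treated mutant yeast for no effect and medium wells lacking yeast for full effect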
NALP1 yeast inh: blocks the NALP1 inflammasome reconstituted in yeast; S. cerevisiae NALP1/ASC/caspase-1 growth, X-gal OD620, 72 h; inhibition, % at 10 µM; hit rate 0.61% among 280,000; in the data active = inhibition mostly above about 24%, no sharp cut-off; inactive = mostly below about 32%
NLRP3 yeast inh: NALP3 inhibition in yeast; AID 2825; Yeast reconstituted NLRP3/ASC/caspase-1, beta-gal luminescence, 24 h; inhibition, % at 10 µM; hit rate 0.39% among 330,000;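 active = inhibition of 50% or more; inactive = inhibition below 50%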;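 note: plate controls were induced DMSO wells for no effect and uninduced yeast grown without galactose for full effect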
V-ATPase pHluor: alters yeast V-ATPase proton transport; hit rate 0.37% among 350,000; response, % at 10 µM; S. cerevisiae, pHLuorin cytosolic pH fluorescence; in the data active = response mostly above about 7.3%, no sharp cut-off; inactive = mostly below about 5.4%; note: actives read high
tim10-1 inh: inhibits growth of tim10-1 mutant yeast | S. cerevisiae tim10-1 ts strain growth, BacTiter-Glo, 24 h | inhibition, % at 20 µM | hit rate 2.2% among 330,000;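 active = inhibition of at least 40%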;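 note: mutant grown at 25 °C; 0% = DMSO wells with yeast and 100% = wells holding no yeast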
NALP3 confirm: confirmation of NALP3 inhibitors in yeast; shares compounds with NLRP3 yeast inh; yeast expressing human NALP3, luminescence; inhibition, % at 10 µM; hit rate 81% among 1,300; in the data active = inhibition above about 48%
Casp1 ASC ctr: active in yeast caspase-1-ASC counter-screen for NALP3 inhibitors; shares compounds with NLRP3 yeast inh; yeast expressing Caspase-1-ASC, luminescence counter screen; hit rate 66% among 1,000; inhibition, % at 10 µM
NALP3 yeast rt: confirmation retest of NALP3 inhibitors in yeast. AID 488794. inhibition, % at 10 µM. shares compounds with NLRP3 yeast inh. yeast expressing human NALP3, luminescence read-out. hit rate 53% among 1,000
tim10-1 conf: confirmation of tim10-1 mutant yeast growth inhibitors; shares compounds with tim10-1 inh; S. cerevisiae tim10-1 ts strain growth, BacTiter-Glo, 24 h; inhibition, % at 20 µM; hit rate 56% among 7,400; AID 463213;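 active = inhibition of yeast growth at or above a set limit in either of two repeat tests at 20 µM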;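 note: tim10-1 mutant grown at permissive 25 °C to find synthetic lethal compounds; 0% = DMSO yeast wells and 100% = medium wells without yeast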
tim10 confirm: TIM10 yeast growth inhibition, confirmed | shares compounds with TIM10 inh | S. cerevisiae tim10 strain growth, BacTiter-Glo luminescence, 24 h | inhibition, % at 10 µM | hit rate 63% among 4,600 | AID 463215;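 active = inhibition of yeast growth at or above a set limit in either of two replicates at 10 µM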;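 note: this counterscreen used the strain with wild-type TIM10; 0% = yeast with DMSO and 100% = medium wells lacking yeast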
tim23-1 conf: tim23-1 yeast growth inhibition, confirmed; inhibition, % at 20 µM; S. cerevisiae tim23-1 growth, BacTiter-Glo luminescence, 24 h; AID 463218; hit rate 83% among 4,400; shares compounds with tim23-1 inh;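 active = inhibition above about 39% in either of two replicate wells at 20 µM, limit read from the data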;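 note: temperature-sensitive tim23-1 mutant grown at 25 °C; 0% = DMSO wells with yeast and 100% = medium wells without yeast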
* hit, by the source's call. Compounds with a hit are over-represented: about 4.2% of the library has one in this group of screens. Cut-off read from the data, not from the text of the source, unless noted: active = inhibition above about 50%; inactive = the rest.

What do the screens show for `COc1ccc2c(c1)CC/C2=N\OC(=O)c1cccc(C)c1`?
TIM10 inh: 83*; tim23-1 inh: 53*; NALP1 yeast inh: 36; NLRP3 yeast inh: 52*; V-ATPase pHluor: 1; tim10-1 inh: 62*; NALP3 confirm: 5; tim10-1 conf: 41*; tim10 confirm: -13; tim23-1 conf: 82*

What do the screens show for `COc1ccc(Nc2nc3ccccc3s2)cc1`?
TIM10 inh: 4; tim23-1 inh: 25; NALP1 yeast inh: 6; NLRP3 yeast inh: 20; V-ATPase pHluor: 0; tim10-1 inh: 27

How did Cc1cccc(/C=C/c2onc(C)c2[N+](=O)[O-])n1 do in these assays?
TIM10 inh: 68*; tim23-1 inh: 84*; NLRP3 yeast inh: 89*; V-ATPase pHluor: -4; tim10-1 inh: 64*; NALP3 confirm: 63*; Casp1 ASC ctr: 96*; NALP3 yeast rt: 77*; tim10-1 conf: 61*; tim10 confirm: 78*; tim23-1 conf: 71*

Results for C=CCSc1n[nH]c(-c2ccc(OCCC)cc2)n1 ?
TIM10 inh: 46*; tim23-1 inh: 66*; NALP1 yeast inh: 18; NLRP3 yeast inh: 57*; V-ATPase pHluor: 3; tim10-1 inh: 21; NALP3 confirm: 73*; Casp1 ASC ctr: 56*; NALP3 yeast rt: 48; tim10 confirm: 41*; tim23-1 conf: 38*

Results for Cc1cc(Cl)c(OCCOCCN2CCN(C)CC2)c(Br)c1 ?
TIM10 inh: -19; tim23-1 inh: -5; NALP1 yeast inh: 21; NLRP3 yeast inh: 18; V-ATPase pHluor: -1; tim10-1 inh: -32

What do the screens show for `COC1=C/C(=C/c2c(O)c(C#N)c3ccccn23)C=CC1=O`?
TIM10 inh: 8; tim23-1 inh: 1; NALP1 yeast inh: -14; NLRP3 yeast inh: -41; V-ATPase pHluor: 3; tim10-1 inh: 11

What do the screens show for `O=C(NC(=S)Nc1ccccc1F)C1CCCCC1`?
TIM10 inh: 31; tim23-1 inh: 54*; NALP1 yeast inh: 20; NLRP3 yeast inh: 52*; V-ATPase pHluor: 1; tim10-1 inh: 40*; NALP3 confirm: 72*; Casp1 ASC ctr: 72*; NALP3 yeast rt: 63*; tim10-1 conf: 21; tim23-1 conf: 48*

Results for COc1ccc(C(=O)NCC(=O)NCc2ccc3c(c2)OCO3)cc1[N+](=O)[O-] ?
V-ATPase pHluor: -3

What do the screens show for `CCOC(=O)Cc1csc(NC(=S)NC(=O)c2ccc(Cl)cc2)n1`?
TIM10 inh: -2; tim23-1 inh: 3; NALP1 yeast inh: 14; NLRP3 yeast inh: 10; V-ATPase pHluor: -7; tim10-1 inh: 6

What do the screens show for `COc1ccccc1CN1C(=O)c2ccncc2C1=O`?
TIM10 inh: 2; tim23-1 inh: 8; NALP1 yeast inh: 9; NLRP3 yeast inh: -8; V-ATPase pHluor: -4; tim10-1 inh: 2

What do the screens show for `CC(C)(O)c1cc2ccc(C#Cc3ccsc3)cc2c(=O)o1`?
TIM10 inh: 17; tim23-1 inh: 60*; NLRP3 yeast inh: 65*; V-ATPase pHluor: -4; tim10-1 inh: 12; NALP3 confirm: 51*; Casp1 ASC ctr: 67*; NALP3 yeast rt: 58*; tim23-1 conf: 24

Assay outcomes: PubChem, several laboratories
